Reference: PubChem BioAssay (NCI)
Compounds without any hit were thinned out: in the full panel of roughly 83,000, 20% have a hit.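 Testing used 96-well plates and a 48-hour single-concentration exposure. Example: -40 means 40% of the starting cells died.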 Unmarked numbers belong to inactive results. Active and inactive are the calls of the source. How the source made its calls: active means growth percent below 10; inactive means the rest.

Columns and labels:
Assay in all cases: NCI-60 one-dose screen, 48 h (100 = growth as untreated, 0 = no growth, -100 = all killed)
Conditions in all cases: 10 µM unless noted
NCI-H23 lung = tested on: NCI-H23 lung
NCI-H226 lung = tested on: NCI-H226 lung
NCI-H322M lung = tested on: NCI-H322M lung
HOP-62 NSCLC = tested on: HOP-62 NSCLC
HOP-92 NSCLC = tested on: HOP-92 NSCLC
NCI-H522 lung = tested on: NCI-H522 lung
A549/ATCC NSCLC = tested on: A549/ATCC NSCLC
786-0 renal = tested on: 786-0 renal
COLO 205 colon = tested on: COLO 205 colon
NCI-H460 lung = tested on: NCI-H460 lung

Row | Compound | growth (NCI-H23 lung) | growth (NCI-H226 lung) | growth (NCI-H322M lung) | growth (HOP-62 NSCLC) | growth (HOP-92 NSCLC) | growth (NCI-H522 lung) | growth (A549/ATCC NSCLC) | growth (786-0 renal) | growth (COLO 205 colon) | growth (NCI-H460 lung)
1 | Nc1nc2nnc(-c3ccccc3)c(-c3ccccc3)n2n1 | 97.2% | 88.3% | 110% | 16.7% | 61.4% | 109% | 101% | 111% | 101% | 
2 | Cc1ccc(NC(=S)N2CCOCC2)cc1C | 107% | 92.4% | 85.5% | 99.7% | 95% | 84.2% | 96.8% | 97% | 118% | 
3 | CCOC(OCC)C(=O)c1ccccc1 | 127% | 98.9% | 100% | 98.5% | 41.3% | 85.2% | 90.2% | 107% | 104% | 
4 | CC(=O)NC(CCC(=O)c1ccccc1)C(=O)O (stereo not given) | 101% | 91.1% | 98.5% | 76.2% | 97.6% | 90.2% | 63.3% | 87.9% | 108% | 
5 | COc1cc(C(=O)O)c(O)c(C(C)(C)C)c1 | 102% | 102% |  | 104% | 88.2% | 106% | 102% | 101% | 107% | 105%
6 | CCCCNC(=O)c1ccc(OCC)cc1 | 101% | 96% | 102% | 101% | 93.1% | 95.6% | 98.6% | 98.3% | 106% | 
7 | CN1CCN(C(=S)S)CC1 | 104% | 109% | 129% | 108% | 104% | 94.5% | 94% | 105% | 80.9% | 
8 | Nc1cc2ccccc2c(O)c1O | 54% | 81.2% | 89.1% | 76.9% | 83.9% | 45.3% | 96.9% | -32.2% (active) | 56.5% | 
9 | COc1nc(Nc2cccc(C(F)(F)F)c2)nc(OC)n1 | 97.2% | 96.8% | 96.9% | 98.8% | 92.4% | 75% | 102% | 96.8% | 109% | 
10 | S=C(NCc1ccccc1)N1CCC(CCCC2CCN(C(=S)NCc3ccccc3)CC2)CC1 | 90% | 91.4% | 118% | 97.2% | 77.5% | 80.2% | 95.5% | 101% | 110% | 
11 | O=c1cc(C(F)(F)F)[nH]c(=S)[nH]1 | 103% | 112% |  | 100% | 126% | 99.4% | 98.1% | 104% | 109% | 112%
12 | CCCOCc1cn[nH]n1 | 107% | 104% | 102% | 99.8% | 106% | 99.3% | 96% | 102% | 111% | 
13 | C=CCS(C)(=O)=O | 106% | 96.7% | 102% | 87.3% | 99.4% | 92.8% | 92.9% | 99.4% | 96.5% | 
14 | CCOC(=O)/C(C#N)=C\c1c[nH]c2ccccc12 | 86.5% | 79.8% | 110% | 80.7% | 81.6% | 70.4% | 105% | 114% | 98.7% | 
15 | O=c1nc(Nc2cccc(Cl)c2)oc2cc(Cl)oc(=O)c12 | 64.5% | 94.9% | 108% | 81.5% | 47.2% | 26.2% | 101% | 85.2% | 80.1% | 
16 | O=C(O)Cc1cccc2ccccc12 | 121% | 117% | 105% | 106% | 103% | 95.7% | 99.8% | 111% | 113% | 
17 | N=C(N)c1nn(C2OC(CO)C(O)C2O)c2nc[nH]c(=O)c12 (stereo not given) | -34.1% (active) | 13.5% | 6.64% (active) | -12% (active) | -23.5% (active) | 11.5% | 19.1% | -2.36% (active) | -11.5% (active) | 
18 | OCCOc1ccc(-c2cc(-c3ccccn3)nc(-c3ccccn3)c2)cc1 | 18.5% | 0.498% (active) | 9.08% (active) | 4.56% (active) | -1.12% (active) | -18.8% (active) | 4.79% (active) | 1.56% (active) | 0.364% (active) | 
19 | NCCCN1CCCC1=O | 101% | 109% | 96.9% | 112% | 105% | 92.6% | 91% | 105% | 111% | 
20 | O=C(NC(=S)N1CC=CCC1)c1ccccc1 | 107% | 104% | 116% | 109% | 104% | 77.3% | 103% | 111% | 118% | 
21 | O=Cc1ccc(F)cc1 | 105% | 94.7% | 90.6% | 108% | 103% | 97.8% | 108% | 102% | 111% | 
22 | O=C(NCc1ccccc1)/C(=C/c1ccccc1)NC(=O)c1ccccc1 | 104% | 98% | 104% | 104% | 85.8% | 90% | 85.4% | 112% | 110% | 
23 | CCOP(=O)(NC(c1ccccc1)c1ccccc1)OCC | 108% | 103% |  | 95.5% | 89.7% | 113% | 106% | 102% | 100% | 107%
24 | Nc1cc(F)ccc1[N+](=O)[O-] | 103% | 95.9% |  | 110% | 89.5% | 106% | 116% | 94.1% | 116% | 103%
25 | Oc1cc2ccccc2c(-c2c(O)c(O)cc3ccccc23)c1O | 41.5% | 39.6% |  | 42.3% | -22.5% (active) | 1.24% (active) | 36.1% | 50% | 58.1% | 9.65% (active)
26 | C[C@H](CCC[C@H](C)OS(=O)(=O)c1ccccc1)OS(=O)(=O)c1ccccc1 | 107% | 90.4% |  | 99.9% | 131% | 86.8% | 117% | 107% | 115% | 
27 | C/C(O)=C(/C=N/C(=S)Nc1ccccc1)C(=O)Nc1ccccc1C | 103% | 95.8% |  | 99.4% | 92.6% | 94.5% | 97.3% | 102% | 110% | 
28 | CCC(=O)C1C(=O)c2ccccc2C1=O | 101% | 104% |  | 99% | 85.8% | 86.6% | 113% | 107% | 122% | 115%
